# Reference: article PMC7862700, “An all-to-all approach to the identification of sequence-specific readers for epigenetic DNA modifications on cytosine”
# Experiments:
# Experiment in all cases: DAPPL (digital affinity profiling via proximity ligation, sequencing); 10 mM Tris-HCl pH 7.5, 50 mM NaCl, 1 mM DTT, 4% glycerol, room temperature, 30 min; GST-TFs on glutathione beads, 16-mer random dsDNA library, 0.1% formaldehyde crosslink after washing; high values mean tight binding
# FLI1 = target: T1, FLI1 (Homo sapiens, UniProt Q01543 1-452); conditions: protein: recombinant; tags: N-terminal GST; dsDNA, one strand shown
# T1 sequence: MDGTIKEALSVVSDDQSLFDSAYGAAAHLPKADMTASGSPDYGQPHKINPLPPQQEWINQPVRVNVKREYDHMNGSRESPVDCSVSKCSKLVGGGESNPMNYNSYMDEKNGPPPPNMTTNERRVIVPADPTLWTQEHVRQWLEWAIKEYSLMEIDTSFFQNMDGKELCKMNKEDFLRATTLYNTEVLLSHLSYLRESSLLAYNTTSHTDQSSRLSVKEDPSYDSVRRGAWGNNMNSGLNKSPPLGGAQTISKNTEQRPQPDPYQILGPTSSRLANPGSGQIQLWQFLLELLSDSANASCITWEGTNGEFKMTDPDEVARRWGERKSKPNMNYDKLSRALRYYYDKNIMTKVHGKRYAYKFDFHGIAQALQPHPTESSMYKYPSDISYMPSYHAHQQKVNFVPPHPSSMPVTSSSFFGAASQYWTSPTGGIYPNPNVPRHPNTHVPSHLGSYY
# How it was run: (§1)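 A tag-only sample was pooled with DNA-barcoded human transcription factors that had been expressed in yeast as GST fusions and captured on glutathione beads. The pools were incubated for 30 min at room temperature with 200 nmole of a random double-stranded 16-mer DNA library in Tris/NaCl/DTT/glycerol buffer, then washed, crosslinked with 0.1% formaldehyde, proximity-ligated (BsaI/T4 ligase, 1 h, 37 °C), PCR-amplified and sequenced on an Illumina NextSeq500. Binding signal is each hexamer's read frequency for a factor divided by its frequency for the tag-only sample.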
# ELK1 = target: T2, ELK1 (Homo sapiens, UniProt P19419 1-428); conditions: protein: recombinant; tags: N-terminal GST; dsDNA, one strand shown
# T2 sequence: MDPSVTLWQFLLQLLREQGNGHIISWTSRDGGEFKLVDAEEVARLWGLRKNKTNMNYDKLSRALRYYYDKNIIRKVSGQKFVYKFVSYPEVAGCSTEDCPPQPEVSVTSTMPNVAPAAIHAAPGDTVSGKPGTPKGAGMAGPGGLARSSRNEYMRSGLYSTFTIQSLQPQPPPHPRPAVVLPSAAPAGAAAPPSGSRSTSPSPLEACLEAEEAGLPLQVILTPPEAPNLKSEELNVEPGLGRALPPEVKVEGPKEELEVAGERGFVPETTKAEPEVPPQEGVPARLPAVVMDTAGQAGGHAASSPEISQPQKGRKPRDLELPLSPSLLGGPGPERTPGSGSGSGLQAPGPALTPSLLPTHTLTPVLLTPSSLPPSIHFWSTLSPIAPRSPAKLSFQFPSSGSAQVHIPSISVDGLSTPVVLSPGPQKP
# How it was run: as §1
# GABPA = target: T3, GABPA (Homo sapiens, UniProt Q06546 1-454); conditions: protein: recombinant; tags: N-terminal GST; dsDNA, one strand shown
# T3 sequence: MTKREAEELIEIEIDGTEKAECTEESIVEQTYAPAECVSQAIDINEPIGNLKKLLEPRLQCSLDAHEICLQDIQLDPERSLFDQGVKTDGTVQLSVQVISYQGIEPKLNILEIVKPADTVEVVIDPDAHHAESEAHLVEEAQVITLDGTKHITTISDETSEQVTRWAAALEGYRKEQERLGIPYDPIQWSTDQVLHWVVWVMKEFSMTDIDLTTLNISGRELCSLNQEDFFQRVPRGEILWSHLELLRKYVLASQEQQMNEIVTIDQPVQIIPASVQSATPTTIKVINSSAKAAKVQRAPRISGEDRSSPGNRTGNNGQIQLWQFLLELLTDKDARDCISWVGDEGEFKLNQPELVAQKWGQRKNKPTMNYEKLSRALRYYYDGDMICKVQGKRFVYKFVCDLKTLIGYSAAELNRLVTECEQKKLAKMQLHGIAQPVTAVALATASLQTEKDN
# How it was run: as §1
# ERG = target: T4, ERG (Homo sapiens, UniProt P11308 1-479); conditions: protein: recombinant; tags: N-terminal GST; dsDNA, one strand shown
# T4 sequence: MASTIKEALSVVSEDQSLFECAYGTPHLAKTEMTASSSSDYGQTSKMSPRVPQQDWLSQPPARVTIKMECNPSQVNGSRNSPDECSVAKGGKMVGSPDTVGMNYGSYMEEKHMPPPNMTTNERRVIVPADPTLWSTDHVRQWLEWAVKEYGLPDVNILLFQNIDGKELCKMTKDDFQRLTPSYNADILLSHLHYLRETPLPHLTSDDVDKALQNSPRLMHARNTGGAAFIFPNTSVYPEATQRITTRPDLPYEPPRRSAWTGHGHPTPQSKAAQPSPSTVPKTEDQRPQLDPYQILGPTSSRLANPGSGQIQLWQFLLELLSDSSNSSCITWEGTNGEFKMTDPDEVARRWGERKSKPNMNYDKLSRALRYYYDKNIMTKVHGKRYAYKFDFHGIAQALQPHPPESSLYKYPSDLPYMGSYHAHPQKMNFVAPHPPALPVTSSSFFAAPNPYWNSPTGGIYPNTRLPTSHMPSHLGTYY
# How it was run: as §1
# ELF1 = ELF1 (Homo sapiens, UniProt P32519 1-619); conditions: protein: recombinant; tags: N-terminal GST; dsDNA, one strand shown
# Chain of ELF1 (P32519 whole entry): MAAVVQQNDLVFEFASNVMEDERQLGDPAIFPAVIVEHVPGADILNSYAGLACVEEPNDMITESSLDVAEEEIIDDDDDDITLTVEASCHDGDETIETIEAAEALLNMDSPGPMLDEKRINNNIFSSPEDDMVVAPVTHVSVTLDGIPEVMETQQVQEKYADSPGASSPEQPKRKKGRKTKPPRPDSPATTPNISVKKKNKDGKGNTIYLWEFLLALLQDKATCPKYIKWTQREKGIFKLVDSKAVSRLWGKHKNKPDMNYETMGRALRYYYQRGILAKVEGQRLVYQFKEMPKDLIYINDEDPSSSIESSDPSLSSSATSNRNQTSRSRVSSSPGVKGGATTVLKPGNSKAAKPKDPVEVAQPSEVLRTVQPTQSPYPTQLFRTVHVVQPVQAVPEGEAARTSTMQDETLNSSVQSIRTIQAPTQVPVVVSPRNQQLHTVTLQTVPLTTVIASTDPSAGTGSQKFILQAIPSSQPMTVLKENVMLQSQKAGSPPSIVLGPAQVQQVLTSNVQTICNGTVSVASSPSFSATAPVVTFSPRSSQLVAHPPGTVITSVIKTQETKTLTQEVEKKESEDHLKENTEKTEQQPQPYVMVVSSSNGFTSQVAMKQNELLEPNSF
# How it was run: as §1
# EHF = target: T5, EHF (Homo sapiens, UniProt Q9NZC4 1-300); conditions: protein: recombinant; tags: N-terminal GST; dsDNA, one strand shown
# T5 sequence: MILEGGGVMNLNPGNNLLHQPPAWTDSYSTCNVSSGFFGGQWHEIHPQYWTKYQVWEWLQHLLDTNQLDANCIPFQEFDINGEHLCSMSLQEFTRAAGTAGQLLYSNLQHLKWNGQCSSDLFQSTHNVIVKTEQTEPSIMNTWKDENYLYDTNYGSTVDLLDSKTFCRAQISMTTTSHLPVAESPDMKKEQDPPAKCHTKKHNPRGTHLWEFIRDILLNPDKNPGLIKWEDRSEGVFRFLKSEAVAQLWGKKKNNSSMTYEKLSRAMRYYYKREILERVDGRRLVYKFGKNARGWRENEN
# How it was run: as §1
# SPI1 = SPI1 (Homo sapiens, UniProt P17947 1-270); conditions: protein: recombinant; tags: N-terminal GST; dsDNA, one strand shown
# How it was run: as §1
# SPIB = SPIB (Homo sapiens, UniProt Q01892 1-262); conditions: protein: recombinant; tags: N-terminal GST; dsDNA, one strand shown
# Chain of SPIB (Q01892 whole entry): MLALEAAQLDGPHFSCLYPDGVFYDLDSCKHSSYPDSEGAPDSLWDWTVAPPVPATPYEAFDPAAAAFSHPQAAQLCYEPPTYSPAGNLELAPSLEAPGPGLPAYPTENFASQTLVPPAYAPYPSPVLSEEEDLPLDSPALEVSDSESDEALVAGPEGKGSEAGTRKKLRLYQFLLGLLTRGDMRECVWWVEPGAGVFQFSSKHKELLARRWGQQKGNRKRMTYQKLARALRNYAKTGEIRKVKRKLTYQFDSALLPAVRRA
# How it was run: as §1
# ELK3 = target: T6, ELK3 (Homo sapiens, UniProt P41970 1-407); conditions: protein: recombinant; tags: N-terminal GST; dsDNA, one strand shown
# T6 sequence: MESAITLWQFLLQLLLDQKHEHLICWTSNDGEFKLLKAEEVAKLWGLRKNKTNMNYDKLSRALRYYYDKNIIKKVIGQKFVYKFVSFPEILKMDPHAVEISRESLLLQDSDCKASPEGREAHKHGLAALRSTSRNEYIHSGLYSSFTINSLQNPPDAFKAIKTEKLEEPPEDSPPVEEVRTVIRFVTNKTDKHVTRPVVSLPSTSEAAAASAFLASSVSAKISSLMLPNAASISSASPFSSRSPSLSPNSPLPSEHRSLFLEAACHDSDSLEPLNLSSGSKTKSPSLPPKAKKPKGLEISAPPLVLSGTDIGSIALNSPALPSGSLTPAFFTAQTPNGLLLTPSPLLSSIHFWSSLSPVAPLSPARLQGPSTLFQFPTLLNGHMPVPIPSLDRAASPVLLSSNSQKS
# How it was run: as §1
# FEV = target: T7, FEV (Homo sapiens, UniProt Q99581 1-238); conditions: protein: recombinant; tags: N-terminal GST; dsDNA, one strand shown
# T7 sequence: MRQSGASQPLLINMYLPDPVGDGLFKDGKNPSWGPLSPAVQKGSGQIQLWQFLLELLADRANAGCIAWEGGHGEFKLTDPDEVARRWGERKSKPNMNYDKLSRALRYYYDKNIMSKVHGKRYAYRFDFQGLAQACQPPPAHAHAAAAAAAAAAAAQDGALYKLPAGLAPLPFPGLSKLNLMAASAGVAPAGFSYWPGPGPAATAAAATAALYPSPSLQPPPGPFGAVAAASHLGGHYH
# How it was run: as §1
# ETV5 = ETV5 (Homo sapiens, UniProt P41161 1-510); conditions: protein: recombinant; tags: N-terminal GST; dsDNA, one strand shown
# Chain of ETV5 (P41161 whole entry): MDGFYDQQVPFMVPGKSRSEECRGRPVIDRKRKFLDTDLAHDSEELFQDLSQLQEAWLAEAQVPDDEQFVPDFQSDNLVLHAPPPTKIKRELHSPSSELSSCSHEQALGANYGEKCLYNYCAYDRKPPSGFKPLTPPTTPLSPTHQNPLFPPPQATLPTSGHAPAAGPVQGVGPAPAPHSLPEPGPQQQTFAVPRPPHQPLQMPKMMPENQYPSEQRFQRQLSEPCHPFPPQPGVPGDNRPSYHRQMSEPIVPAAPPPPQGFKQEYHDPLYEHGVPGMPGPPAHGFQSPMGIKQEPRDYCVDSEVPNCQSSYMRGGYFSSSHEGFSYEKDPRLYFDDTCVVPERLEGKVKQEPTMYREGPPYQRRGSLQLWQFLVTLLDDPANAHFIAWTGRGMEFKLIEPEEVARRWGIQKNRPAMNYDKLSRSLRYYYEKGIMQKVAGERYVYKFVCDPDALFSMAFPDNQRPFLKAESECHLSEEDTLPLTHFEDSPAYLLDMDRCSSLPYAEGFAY
# How it was run: as §1
# HSF1 = HSF1 (Homo sapiens, UniProt Q00613 1-529); conditions: protein: recombinant; tags: N-terminal GST; chain copies: 3; dsDNA, one strand shown
# Chain of HSF1 (Q00613 whole entry): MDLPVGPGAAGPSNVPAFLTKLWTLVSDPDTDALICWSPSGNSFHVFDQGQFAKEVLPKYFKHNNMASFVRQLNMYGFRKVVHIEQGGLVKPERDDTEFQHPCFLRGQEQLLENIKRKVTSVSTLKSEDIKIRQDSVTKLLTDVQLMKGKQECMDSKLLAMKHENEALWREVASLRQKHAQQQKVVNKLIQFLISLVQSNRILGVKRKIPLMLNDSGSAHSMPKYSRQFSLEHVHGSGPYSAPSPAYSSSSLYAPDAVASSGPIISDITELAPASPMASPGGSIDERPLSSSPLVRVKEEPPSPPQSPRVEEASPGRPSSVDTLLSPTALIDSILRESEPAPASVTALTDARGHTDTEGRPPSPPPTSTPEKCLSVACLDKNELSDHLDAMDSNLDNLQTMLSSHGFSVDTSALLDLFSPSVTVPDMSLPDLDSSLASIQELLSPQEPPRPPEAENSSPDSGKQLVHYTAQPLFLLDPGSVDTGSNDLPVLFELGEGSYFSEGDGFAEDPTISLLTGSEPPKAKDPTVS
# How it was run: as §1
# SPIC = target: T8, SPIC (Homo sapiens, UniProt Q8N5J4 1-248); conditions: protein: recombinant; tags: N-terminal GST; dsDNA, one strand shown
# T8 sequence: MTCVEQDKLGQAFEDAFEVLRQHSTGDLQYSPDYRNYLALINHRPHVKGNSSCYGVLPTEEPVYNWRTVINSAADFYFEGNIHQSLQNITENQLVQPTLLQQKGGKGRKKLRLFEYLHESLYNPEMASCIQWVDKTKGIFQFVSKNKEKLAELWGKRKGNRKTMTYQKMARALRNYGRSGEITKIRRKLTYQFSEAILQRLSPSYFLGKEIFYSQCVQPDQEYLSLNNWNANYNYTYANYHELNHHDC
# How it was run: as §1
# ELF4 = ELF4 (Homo sapiens, UniProt Q99607 1-663); conditions: protein: recombinant; tags: N-terminal GST; dsDNA, one strand shown
# Chain of ELF4 (Q99607 whole entry): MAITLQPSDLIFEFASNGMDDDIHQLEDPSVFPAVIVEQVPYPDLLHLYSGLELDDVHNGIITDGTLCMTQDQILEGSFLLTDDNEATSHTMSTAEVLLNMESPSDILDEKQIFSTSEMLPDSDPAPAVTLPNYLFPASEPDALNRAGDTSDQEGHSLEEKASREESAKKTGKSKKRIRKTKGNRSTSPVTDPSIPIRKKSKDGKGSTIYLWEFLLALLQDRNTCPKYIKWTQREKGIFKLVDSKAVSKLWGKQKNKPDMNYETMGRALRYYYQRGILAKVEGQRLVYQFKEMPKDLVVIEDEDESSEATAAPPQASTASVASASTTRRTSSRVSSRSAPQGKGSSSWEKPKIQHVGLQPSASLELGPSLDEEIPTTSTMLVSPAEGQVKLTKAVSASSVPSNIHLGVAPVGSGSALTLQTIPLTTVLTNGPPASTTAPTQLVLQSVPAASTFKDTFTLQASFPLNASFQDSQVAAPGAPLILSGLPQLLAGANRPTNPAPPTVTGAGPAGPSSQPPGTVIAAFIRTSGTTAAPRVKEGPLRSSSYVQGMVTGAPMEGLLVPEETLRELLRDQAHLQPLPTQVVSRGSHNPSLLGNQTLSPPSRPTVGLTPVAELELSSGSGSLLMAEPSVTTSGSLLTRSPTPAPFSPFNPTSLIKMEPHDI
# How it was run: as §1
# ELK4 = target: T9, ELK4 (Homo sapiens, UniProt P28324-2 1-405); conditions: protein: recombinant; tags: N-terminal GST; dsDNA, one strand shown
# T9 sequence: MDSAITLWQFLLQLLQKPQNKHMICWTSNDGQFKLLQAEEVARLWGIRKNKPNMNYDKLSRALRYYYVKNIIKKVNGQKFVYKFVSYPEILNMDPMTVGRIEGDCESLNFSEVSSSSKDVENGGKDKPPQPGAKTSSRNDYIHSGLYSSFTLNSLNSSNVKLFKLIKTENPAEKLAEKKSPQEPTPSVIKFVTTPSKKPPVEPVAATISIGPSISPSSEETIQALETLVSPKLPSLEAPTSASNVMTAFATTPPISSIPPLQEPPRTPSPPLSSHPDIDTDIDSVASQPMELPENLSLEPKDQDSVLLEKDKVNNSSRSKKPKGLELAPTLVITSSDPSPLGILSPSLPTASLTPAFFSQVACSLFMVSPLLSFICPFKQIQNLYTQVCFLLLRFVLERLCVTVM
# How it was run: as §1
# ETV2 = target: T10, ETV2 (Homo sapiens, UniProt O00321 1-342); conditions: protein: recombinant; tags: N-terminal GST; dsDNA, one strand shown
# T10 sequence: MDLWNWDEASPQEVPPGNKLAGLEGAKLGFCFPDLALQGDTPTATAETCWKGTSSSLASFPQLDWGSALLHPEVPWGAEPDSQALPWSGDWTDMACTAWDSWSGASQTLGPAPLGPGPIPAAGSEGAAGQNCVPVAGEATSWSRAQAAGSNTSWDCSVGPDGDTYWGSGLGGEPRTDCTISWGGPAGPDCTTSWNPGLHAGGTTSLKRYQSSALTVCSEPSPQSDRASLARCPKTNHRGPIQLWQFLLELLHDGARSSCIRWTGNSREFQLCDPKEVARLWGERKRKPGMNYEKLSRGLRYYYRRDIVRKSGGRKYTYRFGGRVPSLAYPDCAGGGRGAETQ
# How it was run: as §1
# ELF3 = target: T11, ELF3 (Homo sapiens, UniProt P78545 1-371); conditions: protein: recombinant; tags: N-terminal GST; dsDNA, one strand shown
# T11 sequence: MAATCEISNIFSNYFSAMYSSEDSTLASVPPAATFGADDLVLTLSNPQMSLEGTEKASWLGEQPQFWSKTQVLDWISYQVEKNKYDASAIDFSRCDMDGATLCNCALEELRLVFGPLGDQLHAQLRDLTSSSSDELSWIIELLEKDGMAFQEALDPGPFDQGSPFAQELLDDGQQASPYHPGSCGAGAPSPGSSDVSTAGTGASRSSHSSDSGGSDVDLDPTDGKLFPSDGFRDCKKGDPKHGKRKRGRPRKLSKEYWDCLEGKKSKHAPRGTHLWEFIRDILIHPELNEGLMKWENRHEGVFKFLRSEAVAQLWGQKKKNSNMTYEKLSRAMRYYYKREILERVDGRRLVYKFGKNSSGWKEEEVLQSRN
# How it was run: as §1
# CRX = CRX (Homo sapiens, UniProt O43186 1-299); conditions: protein: recombinant; tags: N-terminal GST; dsDNA, one strand shown
# Chain of CRX (O43186 whole entry): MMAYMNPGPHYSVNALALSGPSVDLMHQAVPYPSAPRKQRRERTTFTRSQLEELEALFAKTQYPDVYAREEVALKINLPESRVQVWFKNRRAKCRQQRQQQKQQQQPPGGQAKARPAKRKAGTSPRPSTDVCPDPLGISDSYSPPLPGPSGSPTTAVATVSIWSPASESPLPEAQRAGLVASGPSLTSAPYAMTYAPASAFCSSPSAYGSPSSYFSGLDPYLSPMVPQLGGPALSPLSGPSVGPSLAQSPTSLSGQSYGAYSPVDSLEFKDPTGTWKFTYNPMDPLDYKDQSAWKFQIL
# How it was run: as §1
# ETV1 = ETV1 (Homo sapiens, UniProt P50549 1-477); conditions: protein: recombinant; tags: N-terminal GST; dsDNA, one strand shown
# Chain of ETV1 (P50549 whole entry): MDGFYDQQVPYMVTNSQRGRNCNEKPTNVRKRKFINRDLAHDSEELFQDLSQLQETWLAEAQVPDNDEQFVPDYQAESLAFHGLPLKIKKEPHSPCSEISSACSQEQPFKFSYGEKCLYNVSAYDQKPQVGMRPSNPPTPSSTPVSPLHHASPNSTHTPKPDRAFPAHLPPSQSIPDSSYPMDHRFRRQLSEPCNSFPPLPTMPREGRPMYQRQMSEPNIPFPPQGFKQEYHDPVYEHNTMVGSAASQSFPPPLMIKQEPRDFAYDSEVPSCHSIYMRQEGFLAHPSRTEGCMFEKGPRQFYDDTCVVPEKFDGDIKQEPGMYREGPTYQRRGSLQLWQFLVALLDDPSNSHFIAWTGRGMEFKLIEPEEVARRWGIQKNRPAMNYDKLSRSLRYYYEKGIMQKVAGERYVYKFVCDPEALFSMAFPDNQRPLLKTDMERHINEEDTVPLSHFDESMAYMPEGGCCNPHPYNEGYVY
# How it was run: as §1
sequence,measurement,setting,value
CAAGAT,binding signal,FLI1,"1.04 fold enrichment (6-mer frequency, TF over GST control)"
same,binding signal,ELK1,"1.04 fold enrichment (6-mer frequency, TF over GST control)"
same,binding signal,GABPA,"1.17 fold enrichment (6-mer frequency, TF over GST control)"
same,binding signal,ERG,"1.05 fold enrichment (6-mer frequency, TF over GST control)"
same,binding signal,ELF1,"1.06 fold enrichment (6-mer frequency, TF over GST control)"
same,binding signal,EHF,"1.04 fold enrichment (6-mer frequency, TF over GST control)"
same,binding signal,SPI1,"1.01 fold enrichment (6-mer frequency, TF over GST control)"
same,binding signal,SPIB,"1.01 fold enrichment (6-mer frequency, TF over GST control)"
same,binding signal,ELK3,"1.14 fold enrichment (6-mer frequency, TF over GST control)"
same,binding signal,FEV,"1.02 fold enrichment (6-mer frequency, TF over GST control)"
same,binding signal,ETV5,"1.1 fold enrichment (6-mer frequency, TF over GST control)"
same,binding signal,HSF1,"1.18 fold enrichment (6-mer frequency, TF over GST control)"
same,binding signal,SPIC,"1.14 fold enrichment (6-mer frequency, TF over GST control)"
same,binding signal,ELF4,"1.18 fold enrichment (6-mer frequency, TF over GST control)"
same,binding signal,ELK4,"1.11 fold enrichment (6-mer frequency, TF over GST control)"
same,binding signal,ETV2,"1.09 fold enrichment (6-mer frequency, TF over GST control)"
same,binding signal,ELF3,"1.06 fold enrichment (6-mer frequency, TF over GST control)"
same,binding signal,CRX,"1.23 fold enrichment (6-mer frequency, TF over GST control)"
same,binding signal,ETV1,"1.06 fold enrichment (6-mer frequency, TF over GST control)"
